Source: PubChem
HTR5A ag: HTR5A agonism, opioid heterodimer counter-screen; activation, % at 9.3 µM; 340,000 tested, 0.61% active; HTR5A agonist assay, luminescence, cell-based; in the data active = activation mostly above about 9.5%, no sharp cut-off; inactive = mostly below about 7.6%
MOR-DOR ag: agonists of human mu-delta opioid receptor heterodimerization. P35372+P41143. cells, OPRM1-OPRD1 heterodimerization, luminescence. activation, % at 9.3 µM. 340,000 tested, 0.3% active; in the data active = activation above about 18%
p-CIP stab down: p/CIP protein destabilization | Q05BA5 | F442A p/CIP-EGFP cells, EGFP fluorescence, 16 h | decrease of EGFP signal, % at 10 µM | 290,000 tested, 0.01% active | AID 1984;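 active = EGFP signal decrease of at least 30% at 10 µM or well 3 SD below plate mean, unless failing retest; inactive = the rest, including hits failing retest or dose response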
Target sequence (Q05BA5 1-1403): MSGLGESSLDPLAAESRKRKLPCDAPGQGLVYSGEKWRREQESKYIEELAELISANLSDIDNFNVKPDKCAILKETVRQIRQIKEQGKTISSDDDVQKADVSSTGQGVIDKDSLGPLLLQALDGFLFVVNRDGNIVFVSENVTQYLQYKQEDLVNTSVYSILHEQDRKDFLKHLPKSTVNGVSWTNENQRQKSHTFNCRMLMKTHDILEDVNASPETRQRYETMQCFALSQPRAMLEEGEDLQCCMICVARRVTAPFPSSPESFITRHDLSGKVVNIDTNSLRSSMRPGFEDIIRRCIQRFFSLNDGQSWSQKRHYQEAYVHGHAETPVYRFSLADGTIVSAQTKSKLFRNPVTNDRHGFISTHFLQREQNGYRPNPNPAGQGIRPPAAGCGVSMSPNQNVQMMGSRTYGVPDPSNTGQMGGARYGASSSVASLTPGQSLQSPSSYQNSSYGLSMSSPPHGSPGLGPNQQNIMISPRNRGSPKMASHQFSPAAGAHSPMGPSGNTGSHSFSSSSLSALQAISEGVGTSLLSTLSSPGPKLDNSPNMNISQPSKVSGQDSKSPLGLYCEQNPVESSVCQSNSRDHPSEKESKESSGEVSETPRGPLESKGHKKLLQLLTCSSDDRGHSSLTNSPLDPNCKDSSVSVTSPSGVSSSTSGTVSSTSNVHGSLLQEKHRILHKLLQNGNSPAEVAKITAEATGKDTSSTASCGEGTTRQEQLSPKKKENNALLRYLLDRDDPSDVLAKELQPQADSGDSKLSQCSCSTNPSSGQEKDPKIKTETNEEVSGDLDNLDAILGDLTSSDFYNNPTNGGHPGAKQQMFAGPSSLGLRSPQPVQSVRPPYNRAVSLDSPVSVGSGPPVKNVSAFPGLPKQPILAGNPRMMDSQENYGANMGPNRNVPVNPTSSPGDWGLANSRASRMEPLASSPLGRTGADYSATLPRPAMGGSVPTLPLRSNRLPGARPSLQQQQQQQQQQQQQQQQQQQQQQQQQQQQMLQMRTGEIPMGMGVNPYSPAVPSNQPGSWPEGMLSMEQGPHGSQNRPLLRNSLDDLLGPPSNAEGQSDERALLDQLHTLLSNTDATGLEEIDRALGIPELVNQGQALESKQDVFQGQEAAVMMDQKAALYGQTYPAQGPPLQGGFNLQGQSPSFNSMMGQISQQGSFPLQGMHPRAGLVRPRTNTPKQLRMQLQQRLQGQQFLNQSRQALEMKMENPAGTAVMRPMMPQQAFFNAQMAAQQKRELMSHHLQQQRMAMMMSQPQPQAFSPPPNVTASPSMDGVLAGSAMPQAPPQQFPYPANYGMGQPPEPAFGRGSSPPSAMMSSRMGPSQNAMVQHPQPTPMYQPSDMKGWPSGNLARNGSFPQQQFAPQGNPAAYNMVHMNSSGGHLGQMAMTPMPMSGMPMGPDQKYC
MOR-DOR inv ag: mu-delta opioid heterodimer inverse agonism | 340,000 tested, 0.21% active | inhibition, % at 9.3 µM | P35372+P41143 | cell-based MOR-DOR heterodimer luminescence; in the data active = inhibition above about 22%, passing the limit was not always enough
HTR5A inv ag: HTR5A inverse agonism, opioid heterodimer counter-screen | P47898 | HTR5A cell line, luminescence | inhibition, % at 9.3 µM | 340,000 tested, 0.083% active; in the data active = inhibition mostly above about 23%, no sharp cut-off; inactive = mostly below about 18%
beta cell repl: MIN6 beta-cell proliferation induction; MIN6 cells proliferation, ATPlite luminescence, 48 h; cells starved in 0.2% serum; 100% = growth in 10% serum; proliferation, % at 10 µM; 330,000 tested, 0.29% active; AID 2380;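 active = compounds whose signal lies at least 3.5 SD above the mean of all wells on their plate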
OPRM1-D1 inv cf: confirmation of human OPRM1-OPRD1 heterodimerization inverse agonists; shares compounds with MOR-DOR inv ag; cells expressing OPRM1/OPRD1 heterodimer, luminescence; inhibition, % at 9.3 µM; 580 tested, 20% active; AID 504900; in the data active = inhibition above about 32%
HTR5A inv ctr2: counter-screen for OPRM1-OPRD1 inverse agonists: human HTR5A inverse agonism; shares compounds with MOR-DOR inv ag; HTR5A-expressing cells, luminescence; inhibition, % at 9.3 µM; 580 tested, under 10 active; AID 504914; call rule not given here
Of the large screens only hits and unclear results are named; the others gave an inactive call (follow-up assays come after a bar, where shown). Only some compounds are listed: those with a hit (about 1.4% of all), similar ones and a draw of the others.

O=C(CN1CCN(C(=O)C2CC2)CC1)Nc1ccc(Cl)cc1F	none (no result: p-CIP stab down)
CC1(C)NC(=O)N(CCC(=O)Nc2cc(C(F)(F)F)ccc2Cl)C1=O	none (no result: p-CIP stab down)
FC(F)(F)c1nc2ccccc2n2c(-c3ccc(Cl)cc3)nnc12	MOR-DOR inv ag 31 | OPRM1-D1 inv cf inactive | HTR5A inv ctr2 inactive
O=C(OCC(=O)c1ccc(Cl)cc1Cl)c1ccc2c(c1)C(=O)N(c1cccc3ncccc13)C2=O	MOR-DOR inv ag 43 | OPRM1-D1 inv cf inactive | HTR5A inv ctr2 inactive
Cc1cc(C)nc(NNS(=O)(=O)c2ccc(F)c(Cl)c2)n1	MOR-DOR inv ag 44 (no result: p-CIP stab down) | OPRM1-D1 inv cf 62 | HTR5A inv ctr2 inactive
O=C(OCCc1cc2ccccc2c(=O)o1)N1CCOCC1	none (no result: p-CIP stab down)
CC1=C/C(=C(/c2ccc(O)c(C)c2)c2ccccc2S(=O)(=O)O)C=CC1=O	MOR-DOR inv ag 29 (no result: p-CIP stab down) | OPRM1-D1 inv cf inactive | HTR5A inv ctr2 inactive
O=C(CCC(=O)OCC(=O)c1ccc(Cl)cc1Cl)Nc1cccc2cccnc12	MOR-DOR inv ag 55 | OPRM1-D1 inv cf inactive | HTR5A inv ctr2 inactive
CC(=O)NCCNC(=O)c1ccc(Cn2c(=O)[nH]c3ccsc3c2=O)cc1	none
CC(Oc1ccccc1)C(=O)N=Nc1c(O)[nH]c2ccc([N+](=O)[O-])cc12 (stereo unspecified)	MOR-DOR inv ag 45 | OPRM1-D1 inv cf inactive | HTR5A inv ctr2 inactive
COc1ccc(S(=O)(=O)N2CCC(C)CC2)cc1OC	none
CC(=O)Nc1ccc(/C=N/NC(=O)CNS(=O)(=O)c2ccccc2)cc1	none
COc1ccc(NC(=O)c2ccc3c(c2)C(=O)N(Cc2ccncc2)C3=O)cc1S(N)(=O)=O	none (no result: p-CIP stab down)
COc1ccc(NC(=O)CSc2c3c(nc4ccccc24)CCCC3)c(OC)c1	none
Cc1nn(Cc2ccccc2Cl)c2sc(C(=O)Nc3nccs3)cc12	none
Cn1cnc([N+](=O)[O-])c1Sc1ncccc1N	MOR-DOR inv ag 46, HTR5A inv ag 29 | OPRM1-D1 inv cf inactive | HTR5A inv ctr2 inactive
CCOC(=O)CC(=O)CSc1nc(-c2ccc3c(c2)OCO3)cc(C(F)(F)F)c1C#N	none
COc1cccc(N2CCN(C(=O)CCn3c(=S)[nH]c4cc5c(cc4c3=O)OCO5)CC2)c1	none (no result: HTR5A ag, MOR-DOR ag, MOR-DOR inv ag, HTR5A inv ag, beta cell repl)
Cn1cccc1C(C#N)c1cccc(F)c1C#N (stereo unspecified)	MOR-DOR inv ag 37 | OPRM1-D1 inv cf inactive | HTR5A inv ctr2 inactive
COC(=O)[C@@]12OC[C@]34[C@H]([C@@H](O)[C@@H]1O)[C@@]1(C)C(=O)C(O[C@@H]5OC(CO)[C@@H](O)[C@@H](O)[C@@H]5O)=C[C@@H](C)[C@@H]1C[C@H]3OC(=O)[C@H](OC(=O)/C=C(\C)C(C)(C)OC(C)=O)[C@@H]24 (stereo partly specified)	none (no result: HTR5A ag, MOR-DOR ag, p-CIP stab down, MOR-DOR inv ag, HTR5A inv ag)
c1ccc2c(c1)nc(N1CCCCC1)c1ccccc12	none
Cc1nn(-c2ccccc2)c(C)c1NC(=O)COc1ccc(C#N)cc1	none
NNc1nc(-c2ccccc2)cc(-c2ccc(Br)cc2)n1	MOR-DOR inv ag 70 | OPRM1-D1 inv cf 78 | HTR5A inv ctr2 inactive
O=C(Cc1ccccc1)NCC(=O)OCC(=O)c1ccc(Cl)c([N+](=O)[O-])c1	MOR-DOR inv ag 90 | OPRM1-D1 inv cf 70 | HTR5A inv ctr2 inactive
Cc1cc(C(=O)NNC(=O)c2ccc(Cl)cc2)c2ccccc2n1	none (no result: p-CIP stab down)
COc1ccc(NS(=O)(=O)c2cccc(C(=O)NCc3ccccc3CN3CCOCC3)c2)cc1	none (no result: p-CIP stab down, beta cell repl)
S=c1[nH]nc(-c2cccnc2)n1C1CCCCC1	none
CC1CCCC(C)N1C(=O)COC(=O)COc1ccc(C#N)cc1 (stereo unspecified)	none (no result: p-CIP stab down)
Cc1nc2c3ccccc3n(CC(=O)c3ccc(F)cc3)c(=O)n2n1	MOR-DOR inv ag 31.2 | OPRM1-D1 inv cf inactive | HTR5A inv ctr2 inactive
CC1=C(C)CC2C(C1)C(=O)c1ccc(Br)cc1S2(=O)=O (stereo unspecified)	MOR-DOR inv ag 58.2 (no result: p-CIP stab down) | OPRM1-D1 inv cf 56.4 | HTR5A inv ctr2 inactive
O=C(Cc1ccccc1)OCC(=O)c1cccc([N+](=O)[O-])c1	MOR-DOR inv ag 52.2 (no result: p-CIP stab down) | OPRM1-D1 inv cf inactive | HTR5A inv ctr2 inactive
COc1cc(/C=C/C(=O)c2ccc(C)c([N+](=O)[O-])c2)cc(OC)c1O	MOR-DOR inv ag 20.3 | OPRM1-D1 inv cf inactive | HTR5A inv ctr2 inactive
CN1C(=O)c2cccc3c(Br)ccc(c23)C1=O	none (no result: HTR5A ag, MOR-DOR ag, p-CIP stab down, MOR-DOR inv ag, HTR5A inv ag)
CC1COC(=O)C(NNc2ccc(Cl)c(Cl)c2)=N1 (stereo unspecified)	MOR-DOR inv ag 30 | OPRM1-D1 inv cf inactive | HTR5A inv ctr2 inactive
ON1C2CCCCC2N(O)C1c1ccccc1C(F)(F)F (stereo unspecified)	MOR-DOR inv ag 44 | OPRM1-D1 inv cf inactive | HTR5A inv ctr2 inactive
O=C1C[C@@H]2c3c(cccc3CN1Cc1ccc(Br)cc1)C[C@@H](O)[C@H]2O	none (no result: p-CIP stab down, beta cell repl)
Cc1ccc(N/N=C/c2c(O)cc(C)oc2=O)cc1	MOR-DOR inv ag 45.7 | OPRM1-D1 inv cf 43.5 | HTR5A inv ctr2 inactive
COc1ccc(C(=O)CNc2ccc(C)cc2C)cc1	MOR-DOR inv ag 32 | OPRM1-D1 inv cf 70 | HTR5A inv ctr2 inactive
O=C1Nc2ccccc2C1=Nc1ccc(-c2nnc3n2CCCCC3)cc1	MOR-DOR inv ag 35 | OPRM1-D1 inv cf 40 | HTR5A inv ctr2 inactive
O=S(=O)(Nc1cccc2cccnc12)c1ccccc1	MOR-DOR inv ag 47.1 | OPRM1-D1 inv cf inactive | HTR5A inv ctr2 inactive
Cc1ccc(NNC(=O)C(=O)N2CCCCC2)cc1	MOR-DOR inv ag 27.9 | OPRM1-D1 inv cf inactive | HTR5A inv ctr2 inactive
COCC(C)OC(=O)c1c(N)n(CC(C)C)c2nc3ccccc3nc12 (stereo unspecified)	MOR-DOR inv ag 59 | OPRM1-D1 inv cf 37 | HTR5A inv ctr2 inactive
Cc1ccc(NC(=O)COC(=O)CCC2CCCC2)cc1S(=O)(=O)N1CCOCC1	none (no result: p-CIP stab down)
O=C(CNS(=O)(=O)c1ccccc1)OCC(=O)c1cccc([N+](=O)[O-])c1	MOR-DOR inv ag 61.3 | OPRM1-D1 inv cf inactive | HTR5A inv ctr2 inactive
Cc1ccc2oc(/N=C(\N)NC(=O)C(C)(C)C)nc2c1	MOR-DOR inv ag 44.6 | OPRM1-D1 inv cf inactive | HTR5A inv ctr2 inactive
CCn1cc(S(=O)(=O)Nc2cccnc2)cn1	MOR-DOR inv ag 37 | OPRM1-D1 inv cf 41 | HTR5A inv ctr2 inactive
CC1(C)CC(=O)C2=C(C1)Nc1ccccc1NC2c1cc(Cl)ccc1O (stereo unspecified)	MOR-DOR inv ag 42 | OPRM1-D1 inv cf inactive | HTR5A inv ctr2 inactive
Cc1ccc(NC(=O)CSc2nc(O)cc(=O)n2-c2ccc(C)cc2)cc1	none
